# Results filed as inconclusive are left out. Calls of active or inactive are those of the source. Calls follow the shape of the dose curve; as a rule, active = well fitted inhibition curve with a large enough effect; inconclusive = small, poorly fitted or top-dose-only effect; inactive = flat fitted curve, though single readings scatter.
# Biological target: Luciferin 4-monooxygenase (Photinus pyralis) (UniProt P08659)
# Test: FLuc inhibitory activity for the follow-up compounds in a biochemical assay with 1mM ATP
# Details: purified P. pyralis luciferase, luminescence; series mostly up to 57.5 µM
# Excerpt: NCGC Assay Overview: Firefly (Photinus pyralis) luciferase is one of the most commonly used transcriptional reporters. It is considered one of the more dynamically responsive reporters - that is, responsive to changes in reporter transcription - as it requires no post-translational modifications and is enzymatically active directly after protein synthesis (Wood, 1998). With no endogenous expression in mammalian cells and without the requirement of external excitation, it offers very little background signal, thus generally providing excellent signal to background for most assays. Previous profiling work to determine the prevalence of compounds that affect FLuc enzymatic activity (PubChem AID 411) identified that ~3% of the MLSMR library (then at ~72K) inhibited FLuc. […] Of the compounds identified in this profile that inhibited FLuc, 151 compounds were selected for further analysis, in an effort to better understand their mode of inhibiting FLuc. The assay described here was to determine the activity of the compounds in a FLuc assay that contained a KM concentration of D-luciferin and a high concentration (1mM) of ATP.
# NCGC Assay Protocol Summary: Reagents: 50mM Tris acetate, pH 7.5; 10mM Mg acetate; 10uM D-luciferin (Sigma #L9504); 1mM ATP; 0.01% Tween-20; 0.05% BSA; 10nM P. pyralis luciferase (Sigma #L9506) Control compounds used were two known firefly luciferase inhibitors (3-(5-(3-chlorophenyl)-1,2,4-oxadiazol-3-yl)benzoic acid and 5-(2-fluorophenyl)-3-phenyl-1,2,4-oxadiazole), and DMSO. Three microliters containing firefly luciferase substrates in buffer (final concentrations: 50mM Tris acetate, pH 7.5, 10mM Mg acetate, 0.01% Tween-20, 0.05% BSA, 10uM D-luciferin, 1mM ATP) are dispensed into each well of a Greiner white, solid-bottom 1536-well format plate using a flying reagent dispenser (FRD). These assay plates were then treated with 23nL of compound or DMSO using a Kalypsys pin tool, which allows for delivery of a 12-point intraplate titration of each compound to the assay plate (quantitative HTS), with a final compound concentrations ranging from approximately ~60uM to 0.3nM. One microliter of firefly luciferase in […] Tris-acetate buffer was then delivered by FRD to each well for a final enzyme concentration of 10nM. Luciferase activity was then measured using a ViewLux CCD imager (PerkinElmer), with an average exposure time of 2-30 seconds (2X binning, medium/high gain).
# Sequence of Luciferin 4-monooxygenase (Photinus pyralis) (P08659 whole entry, looked up): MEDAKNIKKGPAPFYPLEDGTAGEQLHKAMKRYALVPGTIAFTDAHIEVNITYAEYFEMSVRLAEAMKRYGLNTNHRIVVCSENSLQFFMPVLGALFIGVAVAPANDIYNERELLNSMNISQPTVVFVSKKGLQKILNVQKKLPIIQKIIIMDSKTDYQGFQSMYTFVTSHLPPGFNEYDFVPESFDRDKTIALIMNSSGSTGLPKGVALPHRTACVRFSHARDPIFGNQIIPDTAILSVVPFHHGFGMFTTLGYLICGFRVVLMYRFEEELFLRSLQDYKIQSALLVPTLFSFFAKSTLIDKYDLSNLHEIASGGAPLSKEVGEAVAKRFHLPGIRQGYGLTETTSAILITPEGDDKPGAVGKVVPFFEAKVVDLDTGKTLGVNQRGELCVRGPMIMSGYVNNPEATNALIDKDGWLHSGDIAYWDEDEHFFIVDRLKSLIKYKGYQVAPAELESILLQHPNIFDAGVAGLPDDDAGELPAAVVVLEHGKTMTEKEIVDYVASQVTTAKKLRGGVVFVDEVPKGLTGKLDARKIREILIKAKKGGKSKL
row,Structure (SMILES),Potency
1,Cc1ccc(NS(=O)(=O)c2ccc(Cl)c(C(=O)Nc3cccc(C(=O)O)c3)c2)cc1,inactive
2,CCOc1ccc(C(=O)Nc2ccccc2C(=O)O)cc1,1.83 µM (active)
3,COc1ccc2nc(NC(=O)c3ccc([N+](=O)[O-])o3)sc2c1,3.26 µM (active)
4,CC(C)(C)C(=O)Nc1ccc(-c2nc3ccccc3s2)cc1,0.0259 µM (active)
5,CCCC(=O)Nc1nc2ccc(OCC)cc2s1,3.26 µM (active)
6,O=C(O)c1ccc(NC(=O)c2cccc(C(=O)Nc3ccc(C(=O)O)cc3)c2)cc1,inactive
7,CCOc1ccc2nc(NC(=O)c3ccoc3C)sc2c1,0.13 µM (active)
8,CCOc1ccc2nc(NC(=O)c3cccnc3)sc2c1,2.06 µM (active)
9,O=C(Nc1ccccc1C(=O)O)c1cc(S(=O)(=O)NCc2ccccc2)ccc1Cl,inactive
10,O=C(Nc1ccccc1C(=O)O)c1ccc(NC(=O)C2CC2)cc1,3.66 µM (active)
11,Cc1ccc(C(=O)Nc2ccc(C(=O)O)cc2)cc1S(=O)(=O)Nc1ccccc1,inactive
12,O=C(Nc1ccc(-c2nc3ccccc3s2)cc1)C1=COCCO1,0.0183 µM (active)
13,Cc1c(C)c2ccc(OCC(=O)Nc3ccccn3)c(C)c2oc1=O,0.0082 µM (active)
14,c1ccc2sc(-c3ccc4c(c3)OCO4)nc2c1,0.0919 µM (active)
15,CCOC(=O)N1CCN(CC(=O)Nc2nc3ccc(OC)cc3s2)CC1,inactive
16,COc1cc(C(=O)Nc2cc(C)c(O)c(-c3nc4ccccc4s3)c2)cc(OC)c1OC,inactive
17,CC(C)(C)NC(=O)c1ccccc1-c1nc2ccccc2s1,inactive
18,O=C(Nc1ccccc1C(=O)O)c1ccc(Cl)c(S(=O)(=O)N2CCOCC2)c1,10.3 µM (active)
19,O=C(O)c1ccc(NC(=O)c2ccccc2NC(=O)c2ccccc2Br)cc1,inactive
20,Nc1ccc(-c2nc3ccc(C(=O)O)cc3s2)cc1,0.0651 µM (active)

row,Structure (SMILES),Potency
1,Cn1c(N/N=C/c2cc3ccccc3nc2Cl)nc2ccccc21,14.6 µM (active)
2,COc1ccc(C(=O)Nc2ccccc2C(=O)N/N=C/c2ccc(O)c(OC)c2)cc1,0.0146 µM (active)
3,COc1c(C)cccc1C(=O)Nc1ccc(-c2nc3ccccc3s2)c(Cl)c1,inactive
4,CC(C)CC(=O)Nc1cccc(C(=O)Nc2ccccc2C(=O)O)c1,18.3 µM (active)
5,Nc1ccccc1C(=O)Nc1cccc(C(=O)O)c1,3.66 µM (active)
6,Cc1ccc(C(=O)Nc2ccccc2C(=O)O)cc1S(=O)(=O)N1CCCCCC1,1.83 µM (active)
7,CN=c1scc(-c2ccccc2F)n1/N=C/c1ccc[nH]1,0.058 µM (active)
8,O=C(Nc1ccccc1C(=O)O)c1cccc(NC(=O)c2ccc(Br)o2)c1,32.6 µM (active)
9,CCn1c(C)nc2cc(-c3nc4n(n3)Cc3ccccc3-4)ccc21,0.0326 µM (active)
10,O=C(O)c1cccc(NC(=O)c2cccc(S(=O)(=O)N3CCc4ccccc4C3)c2)c1,18.3 µM (active)
11,COc1ccc(-c2nc3ccccc3s2)cc1O,0.0259 µM (active)
12,Cc1c(NC(=O)C(C)(C)C)cccc1-c1nc2ccccc2s1,25.9 µM (active)
13,Cc1ccc2sc(-c3ccc(NC(=O)c4cc(-n5cnnc5)ccc4Cl)cc3)nc2c1,1.63 µM (active)
14,COc1cc(OC)cc(C(=O)Nc2ccccc2-c2nc3ccccc3s2)c1,inactive
15,CC(C)c1ccc(-c2nc3ccccc3s2)cc1,0.0411 µM (active)
16,COc1ccc2nc(NC(=O)Cc3cccs3)sc2c1,4.11 µM (active)
17,COc1ccc(CC(=O)Nc2ccc(-c3nc4ccccc4s3)c(C)c2)cc1,18.3 µM (active)
18,O=C(COC(=O)c1ccccc1[N+](=O)[O-])c1ccc2c(c1)OCO2,0.0046 µM (active)
19,COc1ccc(C(=O)Nc2ccccc2C(=O)Nc2ccccc2C(=O)O)cc1,4.61 µM (active)
20,O=C(Nc1ccccc1C(=O)O)c1cccc(NC(=O)c2ccccc2Br)c1,36.6 µM (active)

# Source: PubChem BioAssay AID602364 (National Center for Advancing Translational Sciences (NCATS), 2012)
